# Assay results as given in PubChem BioAssay.
# Records with an inconclusive call do not appear. Calls of active or inactive are those of the source. Unless noted, cut-off not given; nearly all actives show AC50 up to about 26 µM.
# Experiment: liver-stage malaria parasite growth inhibition, primary screen, cell-based, HepG2, luciferase luminescence, HepG2 viability (AID 624349; in the data active means parasite load remaining mostly below about 12%, no sharp cut-off; inactive means mostly above about 10%;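 further: 100% = mean of DMSO negative control wells on the same plate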)
# Conditions: P. berghei liver stage in HepG2, luciferase luminescence, concentration not given here; parasite load remaining: stronger effect = lower value; viability: measured here: HepG2 viability without parasites
Compound,viability [%],parasite load remaining
Nc1ccn([C@@H]2O[C@H](CO)[C@@H](O)C2(F)F)c(=O)n1,190,8.34% (inactive)
COc1cc2ncnc(Nc3cccc(Cl)c3)c2cc1OC,78.3,63.9% (inactive)
Nc1cccc(-c2cc3c(Oc4cccc(O)c4)ncnc3[nH]2)c1,64.3,28.2% (inactive)

# Experiment: growth inhibition of DIPG glioma cells, dose response, cell-based, SU-DIPG-XVII, MIPE5.0, CellTiter-Glo, qHTS (AID 1347060);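 on AC50: cells exposed to compound for 48 hours before viability readout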
# Conditions: SU-DIPG-XVII viability, CellTiter-Glo ATP luminescence
Compound,AC50,outcome
COc1ccc(-c2cc3nccn3c(Nc3ncccc3C(N)=O)n2)cc1OC,11.8 µM (active),
CNC(=O)c1cc(COc2nnc(Nc3ccc(Cl)cc3)c3ccoc23)ccn1,16.6 µM (active),
Nc1ccn([C@@H]2O[C@H](CO)[C@@H](O)C2(F)F)c(=O)n1,0.0186 µM (active),
CCn1c(=O)c(-c2ccn[nH]2)cc2c(C)nc(N)nc21,7.42 µM (active),
CC(C)n1ncnc1-c1cn2c(n1)-c1ccc(O[C@@H](C)C(N)=O)cc1OCC2,1.32 µM (active),
N#C/C(=C1/Nc2ccccc2S1)c1ccnc(OCc2ccc(CN3CCOCC3)cc2)n1,14.8 µM (active),
CC(C)=CCC/C(C)=C/CC/C(C)=C/CSc1ccccc1C(=O)O,,inactive
O=C1[C@H](Cc2ccc(O)cc2)N2C(=O)CCN(C(=O)NCc3ccccc3)[C@H]2CN1Cc1cccc2ccccc12,4.17 µM (active),
CC[C@@H]([C@H](C)O)n1ncn(-c2ccc(N3CCN(c4ccc(OCC5CO[C@@](Cn6cncn6)(c6ccc(F)cc6F)C5)cc4)CC3)cc2)c1=O (stereo not given in full),18.6 µM (active),
COc1cc2ncnc(Nc3cccc(Cl)c3)c2cc1OC,13.2 µM (active),
Cc1cc(-c2nc3cc(F)ccc3s2)ccc1NC(=O)[C@@H](N)CCCCN,20.9 µM (active),
N#Cc1ccc(COC[C@H]2O[C@@H](n3c(NCc4ccc(Cl)c(Cl)c4)nc4c(N)ncnc43)[C@H](O)[C@@H]2O)cc1,14.8 µM (active),
CC(=O)Oc1cc2c(s1)CCN(C(C(=O)C1CC1)c1ccccc1F)C2 (stereo not given),,inactive
OCCn1cc(-c2ccc3c(c2)CC/C3=N\O)c(-c2ccncc2)n1,14.8 µM (active),
CN1c2ccccc2C(=O)N2CCc3c([nH]c4ccccc34)C21 (stereo not given),2.95 µM (active),
CC[C@H](CC#N)OC(=O)N[C@@H](C)c1cccc(NC(=O)Nc2ccc(-c3cnco3)c(OC)c2)c1,0.525 µM (active),
O=C(Nc1ccc(OC(F)(F)Cl)cc1)c1cnc(N2CC[C@@H](O)C2)c(-c2ccn[nH]2)c1,23.5 µM (active),
CNc1nccc(-c2cccnc2Oc2cc(C(=O)Nc3cccc(C(F)(F)F)c3)ccc2C)n1,3.72 µM (active),
CCC(=C/[C@H](C)C/C=C/C(C)=C/[C@@H](C)C(=O)[C@@H](C)[C@H](O)[C@@H](C)C/C(C)=C/C(=O)O)/C=C/[C@@H]1OC(=O)C=C[C@@H]1C,0.00296 µM (active),
Cc1nc([C@](C)(O)CO)sc1-c1cnc(N)c(O[C@H](C)c2cc(F)ccc2-n2nccn2)c1,8.33 µM (active),

Compound,AC50,outcome
O=c1ccn([C@@H]2O[C@H](CO)[C@@H](O)[C@@H]2F)c(=O)[nH]1,,inactive
COC1=C2C[C@H](C)C[C@H](OC)[C@H](O)[C@@H](C)/C=C(/C)[C@H](OC(N)=O)[C@@H](OC)/C=C\C=C(\C)C(=O)NC(=CC1=O)C2=O,0.235 µM (active),
Clc1ccc2ncc(-c3cccc(NC4CNC4)n3)n2c1,,inactive
O=C1NC(=O)[C@@H](c2cn3c4c(cccc24)CCC3)[C@@H]1c1c[nH]c2ccccc12,1.05 µM (active),
CCNC(=O)Nc1ccc(-c2nc3c(c(N4CCOC[C@@H]4C)n2)CCN(C2COC2)C3)cc1,2.95 µM (active),
CN(C)CC(=O)N1CCC(c2ccc(NC(=O)c3ncc(C#N)[nH]3)c(C3=CCCCC3)c2)CC1,23.5 µM (active),
Nc1cccc(-c2cc3c(Oc4cccc(O)c4)ncnc3[nH]2)c1,1.66 µM (active),
Cc1ccc(C(=O)OCc2ccc([C@@H](CN)C(=O)Nc3ccc4cnccc4c3)cc2)c(C)c1,12.9 µM (active),
O=C(O)/C(S)=C/c1ccc(I)cc1,,inactive
CNc1nc(Nc2ccc(C(=O)N3CCOCC3)cc2OC)ncc1Cl,,inactive
O=C(Nc1nc2cccc(-c3ccc(CN4CCS(=O)(=O)CC4)cc3)n2n1)C1CC1,14.8 µM (active),
O=C(CCCCCCC(=O)Nc1ccc([C@H]2O[C@@H](CSc3nc(-c4ccccc4)c(-c4ccccc4)o3)C[C@@H](c3ccc(CO)cc3)O2)cc1)NO,,inactive
Cc1cc(O)c(-c2ccc([C@@H](C)CN)cc2)c2c1[nH]c(=O)c1sccc12,0.118 µM (active),
C[C@@H]1Cc2c([nH]c3ccccc23)[C@@H](c2c(F)cc(/C=C/C(=O)O)cc2F)N1CC(C)(C)F,,inactive
CC(C)(O)CC(=O)NCCn1ccc2ncnc(Nc3ccc(Oc4cccc(C(F)(F)F)c4)c(Cl)c3)c21,18.6 µM (active),
CO[C@@H]1[C@@H](O)[C@H](O)[C@@H](n2c3c(Cl)cccc3c3c4c(c5c6cccc(Cl)c6[nH]c5c32)C(=O)NC4=O)O[C@H]1CO,0.105 µM (active),
Nc1ncc(C(=O)NC2CN(C(=O)C3CC3)C2)c2ccc(-c3cccc(F)c3)nc12,,inactive
CNC(=O)c1cc(Oc2ccc(NC(=O)Nc3ccc(Cl)c(C(F)(F)F)c3)c(F)c2)ccn1,16.6 µM (active),
CS(=O)(=O)N1CCc2c(-c3cnc(N)nc3)nc(N3CCOCC3)nc21,1.86 µM (active),
